Common to all, as to experiment: log2 fold change, soluble protein after heating vs DMSO (PISA); higher = thermal stabilisation; K562 lysate, 10 uM; active = over 0.2 and 3.5 SD of the protein, either way, in both replicates (recomputed)
Compound in one test: CS(=O)(=O)CCNCc1ccc(-c2ccc3ncnc(Nc4ccc(OCc5cccc(F)c5)c(Cl)c4)c3c2)o1 [lapatinib]
The method in brief: (§1)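 To prepare the extract, K562 pellets were dounce-homogenised in PBS pH 7.4 with 1 mM MgCl2, giving crude material at 1 mg/mL protein. This was treated with 10 μM compound for 30 min, then heated in aliquots for 3 min over 48°C-58°C before pooling and addition of NP-40 to 0.5% at 4°C. Centrifugation at 21,000xg for 90 min left soluble protein in the supernatant, which TMTpro 16plex LC-MS/MS quantified with equalised channel sums. Results are log-two fold changes in thermal stability compared with solvent controls, from duplicates.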

Compound in a further test: CS(=O)(=O)N1CCN(Cc2cc3nc(-c4cccc5[nH]ncc45)nc(N4CCOCC4)c3s2)CC1 [pictilisib]
The method in brief:
as §1

Compound in the next test: C[C@@H](Oc1cc(-c2cnn(C3CCNCC3)c2)cnc1N)c1c(Cl)ccc(F)c1Cl [crizotinib]
Put shortly: as §1

Compound in test [1]: C[C@H](C1=CC=C(C=C1)C(=O)NC2=C3C=CNC3=NC=C2)N
The method in brief:
as §1

Compound in the next test: C[C@H](Nc1ncnc2nc[nH]c12)c1cc2cccc(Cl)c2c(=O)n1-c1ccccc1 [duvelisib]
The method in brief: as §1

Compound in the next test: Cc1cc(Nc2cc(CN3CCOCC3)c3nc(C)c(Cc4ccc(Cl)cc4F)n3n2)n[nH]1 [gandotinib]
Put shortly: as §1

Compound in another test: Cc1cc(Nc2cc(N3CCN(C)CC3)nc(Sc3ccc(NC(=O)C4CC4)cc3)n2)n[nH]1 [tozasertib]
The method in brief:
as §1

Compound in a further test: Cc1ccc(-n2nc(C(C)(C)C)cc2NC(=O)Nc2ccc(OCCN3CCOCC3)c3ccccc23)cc1 [doramapimod]
Put shortly: as §1

Compound in the next test: Cc1ccc(NC(=O)c2ccc(CN3CC[C@H](N(C)C)C3)c(C(F)(F)F)c2)cc1Nc1nccc(-c2cncnc2)n1 [bafetinib]
The method in brief:
as §1

Compound in test [2]: Cc1cccc(CC(=O)N2CCc3c2ccc(-c2cn(C)c4ncnc(N)c24)c3F)n1
The method in brief:
as §1

Consider 15 targets from the supplement of paper PMC10849652.

Targets with a hit are over-represented here; the source holds about 8,800 in all. About 0.5% of all pairs of compound and target were hits. A number with no mark means an inactive call.

Sequence of UniProt Q9UKE5 (Q9UKE5 whole entry, looked up): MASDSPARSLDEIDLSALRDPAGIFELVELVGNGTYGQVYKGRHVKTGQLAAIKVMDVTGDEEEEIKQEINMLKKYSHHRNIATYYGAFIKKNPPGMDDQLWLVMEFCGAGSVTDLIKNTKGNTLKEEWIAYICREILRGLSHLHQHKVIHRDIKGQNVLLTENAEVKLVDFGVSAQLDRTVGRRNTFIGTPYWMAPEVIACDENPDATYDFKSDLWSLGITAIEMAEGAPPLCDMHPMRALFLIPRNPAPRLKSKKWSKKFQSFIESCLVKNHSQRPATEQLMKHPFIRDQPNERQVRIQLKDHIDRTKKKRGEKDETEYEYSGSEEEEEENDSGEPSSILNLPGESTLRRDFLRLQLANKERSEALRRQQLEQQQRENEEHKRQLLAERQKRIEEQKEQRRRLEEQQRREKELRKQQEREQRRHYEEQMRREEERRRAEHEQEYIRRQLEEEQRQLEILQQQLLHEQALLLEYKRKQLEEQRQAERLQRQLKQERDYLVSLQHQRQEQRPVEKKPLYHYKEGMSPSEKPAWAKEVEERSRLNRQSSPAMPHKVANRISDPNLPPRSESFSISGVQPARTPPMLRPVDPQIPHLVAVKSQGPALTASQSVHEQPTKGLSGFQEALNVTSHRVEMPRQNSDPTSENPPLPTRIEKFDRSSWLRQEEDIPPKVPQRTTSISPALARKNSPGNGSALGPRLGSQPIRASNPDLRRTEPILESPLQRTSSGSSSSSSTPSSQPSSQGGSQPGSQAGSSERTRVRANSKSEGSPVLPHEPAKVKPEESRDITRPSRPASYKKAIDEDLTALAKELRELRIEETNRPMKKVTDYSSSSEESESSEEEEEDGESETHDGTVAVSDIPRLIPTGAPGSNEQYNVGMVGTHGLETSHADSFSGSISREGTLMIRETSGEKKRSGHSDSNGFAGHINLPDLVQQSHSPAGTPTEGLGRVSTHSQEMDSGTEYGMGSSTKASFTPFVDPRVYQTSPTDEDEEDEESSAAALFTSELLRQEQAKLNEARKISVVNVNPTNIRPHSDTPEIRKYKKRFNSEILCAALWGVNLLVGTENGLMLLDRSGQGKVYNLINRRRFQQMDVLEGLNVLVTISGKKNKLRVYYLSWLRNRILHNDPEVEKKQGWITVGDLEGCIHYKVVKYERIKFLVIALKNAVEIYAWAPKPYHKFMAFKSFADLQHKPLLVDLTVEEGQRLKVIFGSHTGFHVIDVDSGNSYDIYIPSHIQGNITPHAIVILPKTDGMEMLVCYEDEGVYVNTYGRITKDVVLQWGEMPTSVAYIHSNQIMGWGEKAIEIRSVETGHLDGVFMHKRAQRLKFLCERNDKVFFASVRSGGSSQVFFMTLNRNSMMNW
Sequence of UniProt P04183 (P04183 whole entry, looked up): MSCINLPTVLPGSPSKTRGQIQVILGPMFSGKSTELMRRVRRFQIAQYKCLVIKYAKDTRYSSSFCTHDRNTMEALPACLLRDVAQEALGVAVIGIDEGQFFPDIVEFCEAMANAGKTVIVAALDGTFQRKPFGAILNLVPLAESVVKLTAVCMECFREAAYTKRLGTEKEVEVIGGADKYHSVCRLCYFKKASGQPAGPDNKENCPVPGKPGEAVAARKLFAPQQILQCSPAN
Sequence of UniProt Q96S44 (Q96S44 whole entry, looked up): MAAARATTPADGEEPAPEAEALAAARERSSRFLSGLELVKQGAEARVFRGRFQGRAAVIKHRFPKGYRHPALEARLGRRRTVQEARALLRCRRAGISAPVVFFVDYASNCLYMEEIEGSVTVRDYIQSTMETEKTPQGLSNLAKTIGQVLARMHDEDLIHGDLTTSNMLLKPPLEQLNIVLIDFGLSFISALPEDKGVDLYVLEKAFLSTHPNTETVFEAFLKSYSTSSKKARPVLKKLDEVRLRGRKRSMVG
Sequence of UniProt Q8NBN3 (Q8NBN3 whole entry, looked up): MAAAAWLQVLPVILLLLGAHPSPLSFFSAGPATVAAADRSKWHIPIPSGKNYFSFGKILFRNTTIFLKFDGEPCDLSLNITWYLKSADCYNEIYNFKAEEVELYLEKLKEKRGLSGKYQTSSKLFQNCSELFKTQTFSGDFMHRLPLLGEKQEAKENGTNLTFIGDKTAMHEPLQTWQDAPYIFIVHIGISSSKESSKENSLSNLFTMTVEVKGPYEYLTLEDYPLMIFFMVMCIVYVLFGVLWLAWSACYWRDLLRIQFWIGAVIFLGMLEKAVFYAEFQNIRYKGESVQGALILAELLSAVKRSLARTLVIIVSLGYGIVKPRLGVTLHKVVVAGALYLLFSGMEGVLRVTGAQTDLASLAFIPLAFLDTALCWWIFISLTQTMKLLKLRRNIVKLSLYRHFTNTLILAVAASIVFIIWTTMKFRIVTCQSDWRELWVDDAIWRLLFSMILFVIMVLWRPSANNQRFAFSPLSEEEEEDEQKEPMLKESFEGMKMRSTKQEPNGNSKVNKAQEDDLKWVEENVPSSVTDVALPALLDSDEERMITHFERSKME
Sequence of UniProt O75865 (O75865 whole entry, looked up): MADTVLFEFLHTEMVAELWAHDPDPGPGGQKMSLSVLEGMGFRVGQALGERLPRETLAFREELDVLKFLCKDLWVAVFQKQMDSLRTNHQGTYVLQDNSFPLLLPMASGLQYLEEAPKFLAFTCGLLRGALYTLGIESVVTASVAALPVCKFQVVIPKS
Sequence of UniProt Q13885 (Q13885 whole entry, looked up): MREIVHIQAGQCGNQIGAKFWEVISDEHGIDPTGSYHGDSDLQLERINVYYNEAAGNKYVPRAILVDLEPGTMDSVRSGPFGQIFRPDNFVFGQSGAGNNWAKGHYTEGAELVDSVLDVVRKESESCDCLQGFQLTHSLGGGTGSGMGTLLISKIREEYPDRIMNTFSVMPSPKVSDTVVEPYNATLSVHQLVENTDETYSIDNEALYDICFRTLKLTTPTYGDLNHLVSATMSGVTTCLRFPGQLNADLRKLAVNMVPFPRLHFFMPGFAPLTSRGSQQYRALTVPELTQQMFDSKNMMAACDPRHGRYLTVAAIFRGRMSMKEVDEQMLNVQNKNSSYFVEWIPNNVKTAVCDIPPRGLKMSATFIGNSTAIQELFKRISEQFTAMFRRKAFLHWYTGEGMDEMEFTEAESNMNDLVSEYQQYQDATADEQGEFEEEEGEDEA
Sequence of UniProt Q9BRZ2 (Q9BRZ2 whole entry, looked up): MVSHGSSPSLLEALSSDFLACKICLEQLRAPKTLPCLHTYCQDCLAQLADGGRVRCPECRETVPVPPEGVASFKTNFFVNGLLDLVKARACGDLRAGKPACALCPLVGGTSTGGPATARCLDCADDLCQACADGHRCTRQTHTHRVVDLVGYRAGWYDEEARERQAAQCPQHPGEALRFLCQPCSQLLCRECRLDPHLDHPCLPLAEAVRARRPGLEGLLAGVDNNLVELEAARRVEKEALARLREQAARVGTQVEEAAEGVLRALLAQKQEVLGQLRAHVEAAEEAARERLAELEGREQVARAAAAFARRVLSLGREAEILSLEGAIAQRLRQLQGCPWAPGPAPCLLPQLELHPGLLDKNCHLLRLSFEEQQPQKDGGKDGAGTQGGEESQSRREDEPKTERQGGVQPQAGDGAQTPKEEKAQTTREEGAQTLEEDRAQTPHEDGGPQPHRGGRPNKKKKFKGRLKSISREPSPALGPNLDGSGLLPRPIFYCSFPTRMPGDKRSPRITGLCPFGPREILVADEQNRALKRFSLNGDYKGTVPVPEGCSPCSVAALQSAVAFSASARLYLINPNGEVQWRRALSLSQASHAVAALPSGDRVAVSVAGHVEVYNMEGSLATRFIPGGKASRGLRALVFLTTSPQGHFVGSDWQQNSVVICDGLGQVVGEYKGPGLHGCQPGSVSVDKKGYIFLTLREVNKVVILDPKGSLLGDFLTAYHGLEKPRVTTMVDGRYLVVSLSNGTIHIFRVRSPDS
Sequence of UniProt Q5U3C3 (Q5U3C3 whole entry, looked up): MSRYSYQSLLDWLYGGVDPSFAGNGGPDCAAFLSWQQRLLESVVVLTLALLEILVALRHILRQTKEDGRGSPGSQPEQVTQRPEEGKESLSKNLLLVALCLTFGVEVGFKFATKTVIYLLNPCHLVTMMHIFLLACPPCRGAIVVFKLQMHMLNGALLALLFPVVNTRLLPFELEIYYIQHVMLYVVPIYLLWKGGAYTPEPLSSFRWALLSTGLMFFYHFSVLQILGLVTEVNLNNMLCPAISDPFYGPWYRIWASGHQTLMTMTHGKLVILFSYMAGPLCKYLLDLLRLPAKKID
Sequence of UniProt Q969Z0 (Q969Z0 whole entry, looked up): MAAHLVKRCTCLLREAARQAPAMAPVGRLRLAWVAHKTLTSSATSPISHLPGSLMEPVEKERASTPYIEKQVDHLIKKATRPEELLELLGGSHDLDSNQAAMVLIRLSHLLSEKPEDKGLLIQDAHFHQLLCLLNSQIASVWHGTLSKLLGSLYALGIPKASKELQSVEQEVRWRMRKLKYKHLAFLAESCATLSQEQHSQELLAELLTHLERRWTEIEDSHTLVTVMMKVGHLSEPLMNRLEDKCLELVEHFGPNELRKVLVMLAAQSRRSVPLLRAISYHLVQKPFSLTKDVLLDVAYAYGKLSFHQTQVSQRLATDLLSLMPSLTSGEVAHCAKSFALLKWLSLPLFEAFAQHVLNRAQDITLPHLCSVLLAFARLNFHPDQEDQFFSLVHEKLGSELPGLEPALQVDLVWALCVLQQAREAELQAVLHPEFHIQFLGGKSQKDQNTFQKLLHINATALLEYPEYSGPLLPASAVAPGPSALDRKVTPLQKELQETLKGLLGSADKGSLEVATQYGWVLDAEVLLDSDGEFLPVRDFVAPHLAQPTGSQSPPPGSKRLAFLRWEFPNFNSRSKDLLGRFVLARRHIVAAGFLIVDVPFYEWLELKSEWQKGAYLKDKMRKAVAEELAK
Sequence of UniProt Q6IPR3 (Q6IPR3 whole entry, looked up): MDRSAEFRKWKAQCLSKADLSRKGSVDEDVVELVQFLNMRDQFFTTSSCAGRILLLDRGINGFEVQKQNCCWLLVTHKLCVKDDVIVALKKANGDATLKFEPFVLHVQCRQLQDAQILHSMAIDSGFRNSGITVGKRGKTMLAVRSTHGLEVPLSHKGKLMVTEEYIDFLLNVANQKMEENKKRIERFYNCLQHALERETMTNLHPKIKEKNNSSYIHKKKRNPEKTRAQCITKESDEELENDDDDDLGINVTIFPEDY

For the target TMEM87A (UniProt Q8NBN3), the log2 fold change was -0.007 with lapatinib; -0.015 with pictilisib; 0.016 with crizotinib; -0.082 in test [1]; 0.012 in the test with duvelisib; 0.242 (active) with gandotinib. Besides, the log2 fold change was -0.029 with tozasertib, 0.026 with doramapimod, -0.007 in the test with bafetinib and 0.248 (active) in [2].
On to UBR4 (UniProt Q5T4S7), for which the log2 fold change with lapatinib is -0.023; with pictilisib it was -0.015; with crizotinib it was -0.038; in test [1], -0.017; with duvelisib it was -0.001; with gandotinib, -0.08. For the same target, the log2 fold change in the test with tozasertib was 0; in the test with doramapimod, 0.01; in the test with bafetinib, -0.038; in test [2], 0.037.
As to UCHL5 (UniProt Q5LJA9), the log2 fold change with lapatinib was 0.027; in the test with pictilisib, 0.001; in the test with crizotinib, -0.036; in [1], -0.07; in the test with duvelisib it was 0.082; with gandotinib, -0.074. For the same target, the log2 fold change in the test with tozasertib is 0.003; with doramapimod, 0.067; in the test with bafetinib it was -0.07; in test [2], -0.156.
As for TBRG4 (UniProt Q969Z0), the log2 fold change is -0.021 with lapatinib; -0.039 with pictilisib; -0.031 with crizotinib; 0.08 in test [1]; 0.006 in the test with duvelisib; -0.269 (active) with gandotinib. Besides, the log2 fold change with tozasertib is 0.038; with doramapimod, -0.012; with bafetinib it was -0.029; in test [2], -0.021.
On to TP53RK (UniProt Q96S44), for which the log2 fold change with lapatinib is -0.011; in the test with pictilisib, 0.026; in the test with crizotinib it was 0.042; in [1], 0.042; with duvelisib, -0.029; with gandotinib it was -0.041. Further, the log2 fold change is -0.01 with tozasertib, -0.029 with doramapimod, -0.032 with bafetinib and 0.035 in test [2].
In the case of TMPO (UniProt P42167), the log2 fold change with lapatinib was 0.053; in the test with pictilisib, 0.029; with crizotinib, 0.059; in test [1], 0.047; in the test with duvelisib, -0.039; with gandotinib, -0.033. Moreover, the log2 fold change in the test with tozasertib is 0.035; with doramapimod, -0.037; with bafetinib it was 0.005; in [2] it was -0.04.
As to TK1 (UniProt P04183), the log2 fold change was -0.006 with lapatinib; 0.022 in the test with pictilisib; 0.022 with crizotinib; -0.133 in test [1]; 0.023 in the test with duvelisib; 0.062 with gandotinib. Further, the log2 fold change was 0 with tozasertib, 0 with doramapimod, 0.009 in the test with bafetinib and 0.021 in test [2].
TYW3 (UniProt Q6IPR3): the log2 fold change in the test with lapatinib was -0.014; with pictilisib it was 0.008; with crizotinib it was -0.022; in test [1] it was -0.144; in the test with duvelisib, 0.018; with gandotinib, 0.1. The log2 fold change with tozasertib is 0; with doramapimod it was 0.054; with bafetinib, 0.051; in [2], 0.176.
TRIP13 (UniProt Q15645): the log2 fold change with lapatinib was -0.015; in the test with pictilisib, 0.014; with crizotinib, -0.028; in test [1], 0.039; in the test with duvelisib it was -0.01; with gandotinib it was -0.187. The log2 fold change with tozasertib was 0.005; with doramapimod, 0.026; with bafetinib, -0.029; in test [2], -0.045.
Consider TRIM56 (UniProt Q9BRZ2), for which the log2 fold change with lapatinib is 0.001; in the test with pictilisib, -0.002; in the test with crizotinib, -0.002; in test [1] it was 0.085; in the test with duvelisib, 0.003; with gandotinib, -0.071. For the same target, the log2 fold change with tozasertib was 0; in the test with doramapimod, 0.023; in the test with bafetinib, -0.132; in test [2], 0.085.
Take TUBB2A (UniProt Q13885): the log2 fold change with lapatinib is 0.009; in the test with pictilisib, 0.011; in the test with crizotinib it was -0.049; in test [1], -0.016; with duvelisib it was -0.012; in the test with gandotinib, 0.028. Moreover, the log2 fold change in the test with tozasertib is -0.011; with doramapimod, 0.004; in the test with bafetinib it was 0.026; in [2], -0.005.
For TNIK isoform 4 (UniProt Q9UKE5), the log2 fold change was -0.017 in the test with lapatinib; 0.012 in the test with pictilisib; -0.055 in the test with crizotinib; 0.038 in [1]; 0.004 in the test with duvelisib; 0.153 with gandotinib. The log2 fold change with tozasertib is 0.098; in the test with doramapimod, 0.205; with bafetinib, -0.007; in test [2], -0.04.
With TRAPPC6A isoform 2 (UniProt O75865), the log2 fold change with lapatinib is 0.02; in the test with pictilisib, 0.015; in the test with crizotinib, 0.001; in [1] it was -0.146; with duvelisib, -0.006; with gandotinib, 0.14. Also, the log2 fold change with tozasertib is -0.039; with doramapimod it was -0.01; in the test with bafetinib, 0.017; in [2], 0.05.
Regarding TMEM164 (UniProt Q5U3C3), the log2 fold change in the test with lapatinib was -0.166; in the test with pictilisib, 0.186; in the test with crizotinib it was -0.03; in test [1], -0.789 (active); in the test with duvelisib it was 0.131; with gandotinib, 0.27. Besides, the log2 fold change is -0.091 with tozasertib, -0.173 in the test with doramapimod, -0.05 with bafetinib and 0.512 in test [2].
For the target TUBGCP5 (UniProt Q96RT8), the log2 fold change with lapatinib was 0.11; with pictilisib, 0.037; with crizotinib it was -0.064; in [1], -0.044; with duvelisib it was 0.103; in the test with gandotinib it was -0.009. In addition, the log2 fold change is 0.113 with tozasertib, 0.044 with doramapimod, -0.121 in the test with bafetinib and 0.101 in [2].
